Test results from PubChem BioAssay AID449762 (Southern Research Specialized Biocontainment Screening …, 2010).
In all, about 330,000 compounds went through this assay and about 1,900 (0.58%) were called active. Another 4% or so got no clear call; they are omitted. Cut-off read from the data, not from the text of the source: inconclusive = inhibition above about 70% without an active follow-up result; inactive = below that. These entries were drawn from the full list. Results with a measured potency or affinity are listed apart.

Experiment: M. tuberculosis growth inhibition, HTS (AID 449762);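 note: bacterial growth assessed after seven days of incubation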
Conditions: M. tuberculosis H37Rv growth inhibition, 7H9 media; at 25 µM; active compounds read high

Structure (SMILES) | inhibition
CC(C)(C)NC(=O)C1Cc2ccccc2CN1S(=O)(=O)c1ccc(F)cc1 (centres undefined) | -4.99% (inactive)
CC(C)Oc1cccc(C(=O)C2CCCN(Cc3cnc(N4CCOCC4)s3)C2)c1 (centres undefined) | 0.96% (inactive)
CCOC(=O)N1CCN(S(=O)(=O)c2ccc(C(=O)N(CCN(CC)CC)c3nc4ccc(C)cc4s3)cc2)CC1 | -2.86% (inactive)
CCN(CC)CCN(C(=O)c1ccc(S(=O)(=O)N2CCCCC2)cc1)c1nc2cc3c(cc2s1)OCO3 | 1.42% (inactive)
CCN(CC)C(=O)N1CCC(NC(=O)c2ccc(C(C)(C)C)cc2)CC1 | 9.36% (inactive)
Cc1cc(NC(=O)CSc2nc3ccccc3s2)no1 | 3.12% (inactive)
Cc1ccc(C=C2C(=O)c3ccccc3C2=O)o1 | -3.84% (inactive)
NS(=O)(=O)c1ccc(-c2ccc(/C=C3\C(=O)Nc4ccccc43)o2)cc1 | -2.7% (inactive)
CC1CN(S(=O)(=O)c2cccc(C(=O)NCCCn3ccnc3)c2)CC(C)O1 (centres undefined) | -14.2% (inactive)
CCOC(=O)NC(=O)c1cn(N(C)c2ncc(C(F)(F)F)cc2Cl)c(=O)[nH]c1=O | -2.39% (inactive)
CC(OC(=O)c1ccco1)C(=O)Nc1ccc(Cl)cn1 (centres undefined) | 0.78% (inactive)
CC(OC(=O)c1cc[n+]([O-])cc1)C(=O)Nc1ccc(Cl)cn1 (centres undefined) | -4.2% (inactive)
COC(=O)c1sccc1-n1cccc1C(=O)C(=O)N1CCCC1 | 0.85% (inactive)
CCOCc1cnc(C)nc1NCC(=O)c1c(C)[nH]c2ccc(OC)cc12 | -0.42% (inactive)
COc1cc2c(C(=O)N3CCN(c4cccc(Cl)c4)CC3)cn(C)c(=O)c2cc1OC | -1.4% (inactive)
CCn1cc(C(=O)N2CCN(c3cccc(Cl)c3)CC2)c2cc(OC)c(OC)cc2c1=O | -2.64% (inactive)
O=C(O)CCC(=O)NNC(=O)CCC1CCCCC1 | 0.82% (inactive)
CCOC(=O)c1c(NC(=O)OC)sc(C(=O)N(CC)CC)c1C | 10.1% (inactive)
CCN(CC)C(=O)c1[nH]cnc1C(=O)NCc1ccc(CNC(=O)OC(C)(C)C)cc1 | -4.15% (inactive)
Cc1oc2nc(SCC(=O)NC3CCCCC3)nc(N)c2c1C | 3.18% (inactive)
COc1cccc(CC2(CO)CCCN(Cc3cc4ccccc4[nH]3)C2)c1 (centres undefined) | 10.5% (inactive)
COc1cccc(CC2(CO)CCCN(Cc3ccc(C)s3)C2)c1 (centres undefined) | 1.24% (inactive)
COc1ccccc1CCNC(=O)CCSc1nc(-c2ccco2)cc(C(F)(F)F)n1 | -1.55% (inactive)
CCCN=Cc1sc2ccc(OCC)cc2c1O | -4.1% (inactive)

Structure (SMILES) | inhibition
Cc1cccc(NC(=O)/C(C#N)=C\c2cccnc2)c1 | -10.8% (inactive)
NC(=O)C1CCN(Cc2nc3cc(C(F)(F)F)ccc3c(=O)[nH]2)CC1 | 2.7% (inactive)
COc1cc2nc(CN3CC=C(c4ccccc4)CC3)[nH]c(=O)c2cc1OC | 3.16% (inactive)
COc1ccc(CCNC(=O)CCNS(=O)(=O)c2cccc3nonc23)cc1OC | 2.46% (inactive)
COC(=O)/C=C1/S/C(=N/NC(=O)c2ccccc2)NC1=O | -1.82% (inactive)
O=C(CN1CCCCC1)N/N=C/c1ccccc1OCc1ccccc1 | -1.99% (inactive)
Cn1c(=O)c2c(ncn2CC(=O)Nc2ccccc2Sc2ccccc2)n(C)c1=O | -2.88% (inactive)
CN(C)C(=O)c1cc(C(=O)c2ccc(F)cc2C(F)(F)F)c[nH]1 | -3.23% (inactive)
CCSc1nnnn1-c1ccccc1 | 3.88% (inactive)
c1ccc(-n2nnnc2SCCCSc2nc3ccccc3s2)cc1 | -4.17% (inactive)
N#Cc1ccccc1OCC(=O)N1CCc2ccccc2C1 | -4.88% (inactive)
Cc1ccc(-c2nnc(NCc3nc4ccccc4[nH]3)c3ccccc23)cc1S(=O)(=O)N1CCOCC1 | 63.7% (inactive)
Cc1nc(-c2ccccc2)sc1C(=O)CSc1ccc(Cl)cc1 | -5.11% (inactive)
c1ccc2c(c1)OCc1cn[nH]c1-2 | -2.59% (inactive)
Cc1ccc(/C=C/c2nnc(-c3ccccc3)o2)cc1 | -11.8% (inactive)
COC(=O)CSc1[nH]c2ccccc2c1[N+](=O)[O-] | -2.39% (inactive)
CCOC(=O)CSc1[nH]c2cc(OC)ccc2c1[N+](=O)[O-] | 6.24% (inactive)
CN(C)CCOc1ccc(C(C)(C)c2ccccc2)cc1 | -3.02% (inactive)
CN(C)CCOc1ccc2ccccc2c1 | 2.98% (inactive)
COc1ccccc1NC(=O)Nc1ccc(F)c(F)c1 | 0.47% (inactive)
CCc1nnc(NS(=O)(=O)c2ccc(N/C=C\C(=O)c3ccc4ccccc4c3)cc2)s1 | -6.64% (inactive)
CCc1nnc(NS(=O)(=O)c2ccc(N/C=C/C(=O)c3ccc(OC)cc3)cc2)s1 | 4.48% (inactive)
Cn1c(=O)c2c(SCC(=O)Nc3nccs3)nc(C3CC3)nc2n(C)c1=O | -1.82% (inactive)
Cc1ccc(C2=NS(=O)(=O)N(C)C(C(=O)Nc3cc(C)n(CC(=O)N4CCCCC4)n3)=C2)cc1 | -4.07% (inactive)

Structure (SMILES) | inhibition
Cc1cccc(N=C2C(=O)Nc3c(Cl)cccc32)c1 | 6.57% (inactive)
Cc1ccc(NC(=O)CSc2nc3ccccc3c3nc(CCn4cncc4C)nn23)c(C)c1 | 9.55% (inactive)
Cc1ccccc1NC(=O)CSc1nc2ccccc2c2nc(CCn3cncc3C)nn12 | 6.6% (inactive)
O=C(NCc1ccc2c(c1)OCO2)c1ccc(C2SCC(=O)N2Cc2ccco2)cc1 (centres undefined) | -7.71% (inactive)
COc1ccc(C(=O)NCc2ccc3c(c2)OCO3)cc1 | -0.3% (inactive)
COc1cc2c(cc1NC(=O)CN1CCN(S(=O)(=O)c3ccc(C)cc3)CC1)oc1ccccc12 | -6.72% (inactive)
Cc1nc2nc3c(c(=O)n2[nH]1)CCC3 | -2.58% (inactive)
O=c1c2c(nc3nc(NCc4ccccc4Cl)[nH]n13)CCC2 | 21.9% (inactive)
O=c1c2c(nc3nc(NCc4cccc(Cl)c4)[nH]n13)CCC2 | 19.9% (inactive)
Cc1nc2nc3c(c(=O)n2[nH]1)CCCC3 | -1.58% (inactive)
COc1ccc(NC(=O)C2CCN(c3cc(-c4ccccc4)nc4ncnn34)CC2)cc1OC | -9.41% (inactive)
CCOc1ncccc1C(=O)Nc1cccc(-c2nc3cccnc3s2)c1 | 2.6% (inactive)
CCn1c(=O)n(CC)c2cc(S(=O)(=O)Nc3c(C)cccc3C)ccc21 | -0.18% (inactive)
O=C1/C(=C\c2cccnc2)CCc2ccccc21 | 53.9% (inactive)
O=C1/C(=C/c2ccncc2)CCc2ccccc21 | 20.6% (inactive)
COc1ccc(CNC(=O)C2CCN(C(=O)c3csc(Nc4ccc(C)cc4)n3)CC2)cc1 | 9.09% (inactive)
CC(CN1CCCCC1)OC(=O)/C=C/c1ccccc1 (centres undefined) | 4.22% (inactive)
CCCc1nc2c(=O)[nH]c3ccccc3c2o1 | -2.82% (inactive)
CCCCc1nc2c(=O)[nH]c3ccccc3c2o1 | -3.26% (inactive)
CC(C)N1CCc2c(sc(NC(=O)CCc3ccccc3)c2C(N)=O)C1 | 2.58% (inactive)
c1cncc(CNc2ncnc3ccc(-c4ccc5c(c4)OCCO5)cc23)c1 | 6.78% (inactive)
Cc1cccc(CNc2ncnc3ccc(-c4ccc5c(c4)OCO5)cc23)c1 | 4.98% (inactive)
O=C(CN1C(=O)NC(c2ccccc2)(c2ccccc2)C1=O)N1CCCCC1 | 3.83% (inactive)
O=C1[C@H]2[C@@H](c3ccc(F)cc3)N3C(=O)N(c4ccccc4)C(=O)[C@@]3(Cc3ccccc3)[C@H]2C(=O)N1C1CCCCC1 | -4.71% (inactive)

Structure (SMILES) | inhibition
Cc1cccc(C2(c3cccc(C)c3)CC2C(=O)Nc2ccc([N+](=O)[O-])cc2O)c1 (centres undefined) | 8.65% (inactive)
CC1(C)CC1C(=O)Nc1ccc([N+](=O)[O-])cc1Br (centres undefined) | -1.2% (inactive)
CCC(=O)NC(=S)Nc1ccc(OC)cc1OC | 2.55% (inactive)
Cc1nc(SCC(=O)NCC2CCCO2)c2c(C)c(C)sc2n1 (centres undefined) | -15.3% (inactive)
Cc1nc(SCC(=O)NCC2CCCO2)c2c3c(sc2n1)CCC3 (centres undefined) | -2.08% (inactive)
O=C(CSc1nc2scc(-c3ccccc3)c2c(=O)[nH]1)NCCc1ccccc1 | -20.7% (inactive)
O=c1[nH]c(=O)n(C2CCCO2)cc1Br (centres undefined) | 1.51% (inactive)
O=c1[nH]c(=O)n([C@H]2C[C@H](O)[C@@H](CO)O2)cc1F | 34.4% (inactive)
COc1ccc(O)c(CN2CCCC(N3CCN(c4ccccc4OC)CC3)C2)c1 (centres undefined) | 4.68% (inactive)
O=C(CCNC(=O)c1ccccc1Cl)Nc1nccs1 | -4% (inactive)
COc1ccc(N(CC(=O)NCCc2ccccc2)C(=O)c2csnn2)cc1OC | -2.24% (inactive)
COc1ccc(C2CC2/C(C)=N/OC(=O)C2CC2)cc1 (centres undefined) | 68.7% (inactive)
COc1ccc(C2CC2C(C)=O)cc1 (centres undefined) | -4.29% (inactive)
CC(C)(C)OC(=O)N1CCC(CC2CC(c3ccncc3)=NO2)(C(=O)O)CC1 (centres undefined) | -6.97% (inactive)
O=c1c2ccccc2nnn1CSc1ccc2ccccc2n1 | -1.57% (inactive)
CSc1ccc(S(=O)(=O)NCC(=O)OCC(=O)N2CCCCC2C)cc1[N+](=O)[O-] (centres undefined) | -8.12% (inactive)
COc1ccc(-c2nsc3c(N4CCCCC4)ncnc23)cc1 | -0.13% (inactive)
COc1ccc(-c2nsc3c(N4CCCC4)ncnc23)cc1 | 5.98% (inactive)
Cc1ccc(CNC(=O)Cn2cccc2C(=O)c2ccccc2C)cc1 | -0.89% (inactive)
CCN(CC)S(=O)(=O)c1cccc(C(=O)N/N=C/c2ccccn2)c1 | -3.65% (inactive)
O=C(Nc1ccc(Br)cc1Cl)c1ccc(OCC2CCCO2)cc1 (centres undefined) | 3.35% (inactive)
CCOC(=O)C1(Cc2cccc(Cl)c2)CCCN(C(=O)c2cnn(CC)c2)C1 (centres undefined) | -5.14% (inactive)
